Results as given in PubChem BioAssay (NCI).
About 83,000 compounds went through this panel and 20% of them were active in at least one assay; those are over-represented in the sample as a whole.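 How to read the values: 0–100, growth inhibition (40 = 60% inhibited); 0, no net growth; -100 to 0, cell death (-40 = 40% of starting cells died; -100 = all dead).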 A number with no mark means an inactive call. Calls of active or inactive are those of the source. How the source made its calls: active means growth percent below 10; inactive means the rest.

Tested on: HL-60(TB) leukemia
Assay: NCI-60 one-dose screen, 48 h (100 = growth as untreated, 0 = no growth, -100 = all killed)
Conditions: 10 µM unless noted

O=C(N/N=C/c1ccc(Cl)cc1)c1ccc(C(F)(F)F)nc1Nc1cccc(C(F)(F)F)c1
growth: -37.2% (active)

CC1CCCCN1C(=S)Nc1ccc(S(=O)(=O)N2CCCCC2)cc1 (configuration not stated)
growth: 102%

CCOC(=O)C1=C(c2ccccc2)N=c2s/c(=C/c3ccc(Br)cc3)c(=O)n2C1c1ccc(O)cc1 (configuration not stated)
growth: 94.9%

c1csc(C2=NN3C(C2)c2ccccc2OC3c2ccncc2)c1 (configuration not stated)
growth: 97.8%

COC(=O)c1nc(-c2ccccc2)oc1S(=O)(=O)N1CCC(C(N)=O)CC1
growth: -33.2% (active)

COc1cc(C(=O)/C=C/c2c(-c3cccs3)nc3sccn23)cc(OC)c1OC
growth: 1.04% (active)

C=C(C)[C@@H]1CC[C@]2(C(=O)NCCCCCCN(CCCN)CCCN)CC[C@]3(C)[C@H](CC[C@@H]4[C@@]5(C)CC[C@H](OCCCN)C(C)(C)[C@@H]5CC[C@]43C)[C@@H]12
growth: 37% [100 µM]

COc1ccc(/C=C(/C2=NCCN2)n2ccc3ccccc32)cc1
growth: 92%

OCC(O)C(O)C(O)C(/C=N/Nc1ccccc1)=N/Nc1ccccc1 (configuration not stated)
growth: 98.6%

CCN(C(=O)c1ccc2c3c(cccc13)C=C2)c1ccccc1
growth: 86.4%

O=C(/C=C/c1cccc(O)c1)c1ccccc1O
growth: 66%

CC(C)NCC(O)COc1ccc(CCOCC2CC2)cc1 (configuration not stated)
growth: 92.8%

C/C(=N/NC(N)=S)C(=O)O
growth: 85.3%

CC1(C)C=CC[C@]2(C)[C@H]3CC[C@@H]4[C@H]5[C@H](C(=O)/C=C/c6cccnc6)CC[C@]5(CO)CC[C@@]4(C)[C@]3(C)CC[C@@H]12
growth: -29.2% (active)

COc1ccc(Cn2cc(C(=O)Nc3cccnc3Nc3ccccc3)nn2)cc1
growth: 104%

Cc1nc2scc(-c3ccc(Cl)cc3)n2c(=O)c1CCN1CCOCC1
growth: 99.6%

Cc1ccccc1NC(=O)c1cc2ccccc2cc1O
growth: 0.175% (active)

COc1ccc(-c2cc3c(OC)c(OC)c(OC)cc3oc2=O)cc1
growth: 36.5%

CC(=O)Nc1cccc(NC(C)=O)n1
growth: 96.5%

Clc1ccc2[nH]c3c(NCCCN4CCOCC4)ncnc3c2c1
growth: 36.3%

COc1cc(-c2nn(-c3cccc(NC(=O)CCNc4ccc(N5CCOCC5)cc4)c3)cc2-c2ccncc2)ccc1Cl
growth: 8.36% (active)

NC(=S)N/N=C/c1ccc(OC(=O)COc2ccccc2)cn1
growth: 35.3%

CC(=O)OC1Oc2ccccc2-c2oc(=O)c(-c3ccc(F)cc3)cc21 (configuration not stated)
growth: 97.3%

COC(=O)c1ccc2[nH]c(O)c(C(=Nc3ccc(N(C)C(=O)CN4CCN(C)CC4)cc3)c3ccccc3)c2c1
growth: -14.4% (active)

COc1cc(OCc2cccc(-c3ccc4c(c3)OCCO4)c2C)cc(OC)c1C=O
growth: 64%

CCCCCCCCCc1ccc(OCCOCCOCCOCCOCCOCCOCCOCCOCCO)cc1
growth: -40.9% (active)

O=C1/C(=C/c2ccc([N+](=O)[O-])s2)Oc2ccccc21
growth: -7.99% (active)

C=C1CCC2C3(C)COC(C)(C)OC3CCC2(C)C1C/C=C1/C(=O)OCC1Oc1ccccc1OC (configuration not stated)
growth: 38.6%

COC(=O)Nc1nc2ccc(S(=O)c3ccccc3)cc2[nH]1 (configuration not stated)
growth: 22.7%

O=C(O)c1cc2ccccc2s1
growth: 112%

Cc1cc2c(cc1C)NC1=C(N2)OC(c2c3ccccc3cc3ccccc23)C1=O (configuration not stated)
growth: 2.98% (active)

COc1cc2c(cc1OCCCN1CCN(CCCOc3cc4c(cc3OC)C(=O)N3CC(F)(F)C[C@H]3C=N4)CC1)N=C[C@@H]1CC(F)(F)CN1C2=O
growth: 15.7%

CNc1nc(S(=O)c2ccc(C#N)cc2)nc2ccccc12 (configuration not stated)
growth: 79.9%

C=C1C(=O)O[C@H]2[C@H]1CC/C(Cn1cc(-c3ccccc3)nn1)=C\CC[C@@]1(C)O[C@@H]21
growth: -28.9% (active)

C=C(c1ccc(C(=O)O)c(F)c1)c1cc2c(cc1C)C(C)(C)CCC2(C)C
growth: 97.2%

CCN(CC)c1ccc(/C=N/NC(=O)CSc2nc3ccccc3c(=O)n2Cc2ccc(S(N)(=O)=O)cc2)c(O)c1
growth: -19.7% (active)

O=C(NC(Cc1nnc2n(Cc3ccccc3)c(=O)c3c4c(sc3n12)CCCC4)c1ccc(Cl)cc1)c1ccccc1 (configuration not stated)
growth: 78.5%

CS(=O)(=O)CCNCc1ccc(-c2ccc3ncnc(Nc4ccc(OCc5cccc(F)c5)c(Cl)c4)c3c2)o1
growth: 20.3%

O=C1Nc2ccc(Cl)cc2/C1=N/c1nc(-c2ccc(F)cc2)cs1
growth: -36.7% (active)

O=C(Nc1ccc(Br)cc1)c1ccc(Cl)c(Cl)c1
growth: 19.4%

COC(=O)c1ccc(-n2cc(CCCOS(=O)(=O)c3ccc(F)cc3)nn2)cc1
growth: 99.6%

N[C@H](C(=O)O)[C@@H]1CC(Cl)=NO1
growth: 34.9% [20 µM]

CC[n+]1c(/C=C/C=C2\N(C)c3ccccc3C2(C)C)sc2ccccc21
growth: -30.3% (active)

CCOC(=O)C1=C(c2ccccc2)N=C2N(c3ccccc3)N=C(C(C)=O)N2C1c1ccc(F)cc1 (configuration not stated)
growth: 89.8%

COc1cc(/C=C\c2cc(OC)c(OC)c(OC)c2)cc(N/C=C\C(=O)c2c[nH]c3ccccc23)c1OC
growth: -30% (active)

Clc1cc(Cl)cc(Nc2ccc3cc(OCCCN4CCOCC4)ccc3n2)c1
growth: 26.7%

CC(N)C(Cc1ccc(Cl)cc1)c1ccc(Cl)cc1 (configuration not stated)
growth: 25.9%

COC(=O)C1=CCC(n2cnc3c(N)ncnc32)O1 (configuration not stated)
growth: 94%

COCCOc1cc2ncnc(N3CCN(S(=O)(=O)c4ccccc4Cl)CC3)c2cc1OCCOC
growth: 56%

CCN(CC)Cc1cc(Nc2ccnc3cc(Cl)ccc23)ccc1OC
growth: 86%

Cc1cc2nc(CC(=O)c3ccncc3)c(=O)[nH]c2cc1C
growth: 89.8%

N#Cc1c(-c2ccccc2)cc(-c2ccccc2)n(CCCC(=O)NO)c1=O
growth: 10.2%

Nc1ncc(-c2ccc3ncnc(N4CCc5ccc(Cl)cc54)c3c2)cc1C(F)(F)F
growth: 22.9%

CN1CCN(c2ccc3nc(-c4ccc5nc(-c6ccc(OCCC(C)(C)C)cc6)[nH]c5c4)[nH]c3c2)CC1
growth: 10.5%

C[C@H]1[C@H]2[C@H]3CC[C@@H]4[C@@]5(C)C/C(=C/c6ccco6)C(=O)C(C)(C)[C@@H]5CC[C@@]4(C)[C@]3(C)CC[C@]23CO[C@]1(C)[C@@H](C(=O)/C=C\c1ccco1)C3
growth: 95.8%

CCC12CCC[N+]3([O-])CCC4(C(=Nc5ccccc54)C(O)(C(=O)OC)C1)C23 (configuration not stated)
growth: 124%

O=c1c2c(=NCCN3CCCC3)cc3c(=O)n(CCCN4CCOCC4)c(=O)c4c(-c5ccc(CN6CCCC6)cc5)cc(c(O)n1CCCN1CCOCC1)c2c4-3
growth: -36.5% (active)

CCOC(=O)CNN
growth: 113%

Nc1cc(-c2ccc(Cl)cc2)nn1-c1nc(-c2ccc(Br)cc2)cs1
growth: 96.3%

CCCCCCC/C=N/NC(=O)c1ccc(-n2cc(-c3ccccc3)nn2)cc1
growth: 95.2%

COC(=O)c1cc(-c2cc(OC)c(OC)c(OC)c2)[nH]c1N/N=C/c1c(Cl)cccc1Cl
growth: 134%

c1ccc(CN2C(c3ccccc3)=Nc3ccccc3C2c2c[nH]c3ccccc23)cc1 (configuration not stated)
growth: 19.6%

O=C1/C(=C\c2ccc(F)cc2)CN(C(=O)c2ccccc2)C/C1=C\c1ccc(F)cc1
growth: 25.6%

O=C1/C(=C\c2cccn2Cc2ccccc2)c2ccccc2N1c1c(Cl)cccc1Cl
growth: 71%

O=C1/C(=C/c2ccc3c(c2)OCO3)SC(=S)N1CCc1ccc(O)cc1
growth: 90.9%

Cn1ncc(Cl)c1-c1cc(C(=O)N[C@H](CN)Cc2cccc(F)c2)sc1Cl
growth: 12.2%

COCCn1cc(-c2nc(-c3cc4cccnc4n3C)cs2)c2cc(OC)ccc21
growth: 82.6%

CN1CCN(Cc2ccc(NC(=O)c3cncc(C#Cc4cncc5nccnc45)c3)cc2C(F)(F)F)CC1
growth: 1.66% (active)

COC(=O)c1nc(=S)[nH]c(C(=O)OC)c1C(=O)c1ccccc1
growth: 116%

O=C(Nc1ccc(OS(=O)(=O)c2ccc(F)cc2)cc1)C12CC3CC(CC(C3)C1)C2
growth: 52.7%

N[C@@H](CO)C(=O)O
growth: 106%

COc1ccc(-c2cc(-c3ccc(N(C)C)cc3)c(C#N)c(N3CCCC3)n2)cc1
growth: 67.2%

O=C1CC[C@@H]2CCCC[C@@H]2C1
growth: 110%

COc1ccc(/C=C(\C#N)n2nc3cccc(F)c3n2)cc1
growth: 82%

CN(CCCCCl)P(=O)(OCc1ccc([N+](=O)[O-])o1)C(F)(F)c1ccc(CC(=O)NC[C@@H](O)/C=C\[C@@H](O)[C@H](CO)Cc2ccccc2)cc1 (some centres not stated)
growth: 80.3%

CN(C)CCN1C(=O)c2cccc3c(-c4ccc(-c5nc6c7ccccc7c7ccccc7c6[nH]5)cc4)ccc(c23)C1=O
growth: 90.7%

C=C1CC2(OC1=O)C(=O)N(CCCCCCCCCCCCN1C(=O)C3(CC(=C)C(=O)O3)c3ccccc31)c1ccccc12 (configuration not stated)
growth: 45.5%

O=C(/C=C/c1ccccc1)c1ccc(Nc2nc(Nc3ccc(F)cc3)nc(Nc3ccc(Cl)cc3)n2)cc1
growth: 43.9%

O=C(/C=C\c1ccc(O)cc1)c1ccccc1
growth: 71.9%

Oc1cc(O)c(Br)cc1Br
growth: 104%

O=c1cc(-c2ccccc2)nc(SCc2nc3cc(Cl)c(Cl)cc3[nH]2)[nH]1
growth: 101%

C=C(C)[C@@H]1CC[C@]2(C(=O)N3CCN(C)CC3)CC[C@]3(C)[C@H](CC[C@@H]4[C@@]5(C)C/C(=C/c6ccncc6)C(=O)C(C)(C)[C@@H]5CC[C@]43C)[C@@H]12
growth: -21.7% (active)
